High-throughput results (PubChem)
Sampled rows, rich in hits. Any-hit rate of the full collection: about 9.4%.
Pf growth 48h: P. falciparum growth inhibition at 48 hours (one generation); Potency, µM (titrated, usually from 28.7 µM), without a hit: top-dose activity change, negative = inhibition, most hits filed as inhibitors; P. falciparum luciferase growth in erythrocytes, 48 h; 310,000 tested, 5.9% active; further: on the % scale 0 is the no-effect control and ±100 the full control effect
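Firefly luciferase activity from engineered P. falciparum reports growth; inhibitors lower the luminescent signal. Cultures contained 2% hematocrit erythrocytes at 0.1% final parasitemia.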
AMA1-RON2 inh: inhibitors of Plasmodium falciparum AMA1-RON2 interaction | 360,000 tested, 0.2% active | Potency, µM (titrated, usually from 58.2 µM), without a hit: top-dose activity change, negative = inhibition, usual class: inhibitors | AlphaScreen AMA1-biotinylated RON2 peptide binding | AID 720542;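 further: 0% = vehicle wells and -100% = peptide control; nearly all actives have a fitted effect of over 45% in size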
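AMA1 (3D7) with his tag at 25 nM final met compounds first, then biotinylated RON2 peptide at 25 nM; detection used donor plus acceptor beads, 10 µg/mL apiece, read by AlphaScreen after 30 min at room temperature.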
SARS PLpro yeast: blocks SARS-CoV papain-like protease in a yeast assay; S. cerevisiae expressing SARS-CoV PLpro, growth rescue; Potency, µM (top dose mostly 32.9 µM), for the others: at the highest dose activity, positive = growth rescue, usual class: activators; 330,000 tested, 0.19% active; AID 485353; calls by dose curve; further: 0% is about no effect; nearly all actives have a fitted effect of over 55% in size
Pf growth 96h: P. falciparum growth inhibition at 96 hour, primary screen for plastid delayed-death inhibitors. P. falciparum luciferase reporter growth, 96 h. 320,000 tested, 6.9% active. AID 504834. Potency, µM (doses to about 28.7 µM), for the others: at the top dose activity change, negative = inhibition, most hits filed as inhibitors; further: on the % scale 0 is the no-effect control and ±100 the full control effect
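Readout is luminescence from an integrated firefly luciferase in P. falciparum. Red cells, 2% hematocrit and 0.05% parasitemia final, were cultured with compound through two parasite generations (96 hours) at 37 C, 5% CO2.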
The depositor's hits bear a star; u = inconclusive; x = no result shown; [ ] = another dose, or the depositor's remark. Unless noted, the call rests on the fitted dose curve; in most records, active means well fitted curve in the direction sought with a large enough effect; inconclusive means small, poorly fitted or top-dose-only effect, or another doubt; inactive means no such curve, though single readings can be large; an effect the other way counts as inactive or inconclusive. Potency means the concentration at half of the fitted maximal effect.

SMILES	Pf growth 48h	AMA1-RON2 inh	SARS PLpro yeast	Pf growth 96h
CCOC(=O)c1ccc(N/C=C\C(=O)c2cccc(OC)c2)cc1	138%	-8%	20%	108%
C/C(CC(=O)Nc1ccc(Cl)cc1Cl)=N\NC(=O)C(=O)NCCO	12%	92%	-12%	37%
CC(C(=O)Nc1ccc2c(c1)OCO2)c1ccc([N+](=O)[O-])cc1 (stereo not drawn)	2.3µM*	-1%	0%	u
NC(=O)CCCSc1nc2ccccc2[nH]1	3%	11%	0%	16%
COC(=O)c1ccc2c(=O)n(Cc3ccc(C(=O)NCCCN4CCC(C)CC4)cc3)c(=S)[nH]c2c1	u	72%	-2%	u
CC(C)(C)n1nc2c(c1NC(=O)c1cc([N+](=O)[O-])ccc1Cl)CS(=O)(=O)C2	u	0%	-2%	-11%
COc1ccc(C2c3c(ccc4ccccc34)Oc3ncn4nc(Cc5ccccc5)nc4c32)cc1OC (stereo not drawn)	1.7µM*	15%	0%	1.5µM*
COc1ccc(N(CC(=O)Nc2ccc3c(c2)OCO3)S(=O)(=O)c2ccccc2)cc1OC	2.9µM*	-7%	0%	u
CCOC(=O)c1c(NC(=O)COc2ccccc2C#N)sc2c1CC(C)(C)NC2(C)C	12µM*	12%	u	5.2µM*
COc1cccc(N2CCN(C(=O)c3cc4c(s3)-c3ccccc3OC4)CC2)c1	-2%	-13%	-7%	4.1µM*
CCc1cc(=O)oc2c(CN3CCCC3)c(O)c(Cl)cc12	17%	19%	4%	x
CCCC[N+]12CCC(CC1)C(=C(c1ccccc1)c1ccccc1)C2	1.3µM*	5%	-28%	0.74µM*
Cc1ccccc1-n1ncc2c(SCC(=O)N3c4ccccc4CC3C)ncnc21 (stereo not drawn)	u	-2%	-11%	u
CCCCC(=O)NC(NC(=O)CCCC)c1ccc(OCC(C)C)c(OC)c1	7%	6%	8%	-3%
Cc1ccc(NC(=O)CN2C(=O)S/C(=C\c3ccccn3)C2=O)cc1C	-13%	0%	6%	10µM*
CCc1ccc(-c2cc(C)no2)cc1S(=O)(=O)N1CCN(c2ccccc2OC)CC1	u	-9%	-1%	16%
O=C(COC(=O)CCNS(=O)(=O)c1ccc(Cl)cc1)NCc1ccccc1	x	0%	x	x
CCOC(=O)C1=C(C)Nc2nnnn2C1c1ccccc1Cl (stereo not drawn)	-27%	-8%	-1%	-19%
O=C(Nc1ccccc1)C1C2CCCCC21 (stereo not drawn)	15%	20%	3%	60%
COC(=O)CC1Oc2ccccc2N(Cc2ccc(C)cc2)C1=O (stereo not drawn)	14%	16%	-24%	0%
CCCCCn1c(=O)c(C(=O)NCCc2ccccc2)c(O)c2ccccc21	15µM*	42%	4%	5.9µM*
CCN(CC)C(=O)Cn1c(=O)n(Cc2ccc(F)cc2)c(=O)c2sccc21	9%	23%	6%	u
O=C(CCCCCNC(=O)c1ccccc1)N=Nc1c(O)[nH]c2c(Br)cc(Br)cc12	12µM*	x	-1%	0%
Cc1cc(C)c2c(=O)c3c(oc2c1)C(=O)N(CCO)C3c1cccc(O)c1 (stereo not drawn)	-15%	u	0%	x
Cc1occc1C(=O)Nc1cc(C(C)(C)C)on1	50%	-5%	-5%	x
SMILES	Pf growth 48h	AMA1-RON2 inh	SARS PLpro yeast	Pf growth 96h
O=C(Nc1ccc(Oc2ccccc2)nc1)C1CCN(Cc2cccc(F)c2)CC1	u	-8%	2%	5%
CC[C@@]1(O)CC2CN(CCc3c([nH]c4ccccc34)[C@](C(=O)OC)(c3cc4c(cc3OC)N(C)C3[C@@](O)(C(=O)OC)C(OC(C)=O)[C@]5(CC)C=CCN6CC[C@@]43C65)C2)C1 (stereo partly drawn)	0.76µM*	x	x	0.54µM*
COc1ccc(NC(=O)C(CCCCNC(=O)OC(C)(C)C)NC(=O)OCc2ccccc2)cc1 (stereo not drawn)	u	17%[2.32 µM]	4%	0.59µM*
COc1ccc(C(=O)Nc2ccc(Cl)cc2F)cc1S(=O)(=O)N1CCCC1	12µM*	-6%	1%	9.3µM*
COC(=O)c1c(C)[nH]c(C=Nc2ccc(OC)cc2)c1C	5%	-13%	1%	104%
O=C(Nc1ccccc1)Nc1ccc2snnc2c1	u	3%	-76%	3.3µM*
Cc1ccc(C(=O)N2CCCCC2)cc1NC1=C(Cl)C(=O)N(Cc2ccccc2)C1=O	4.7µM*	-2%	-6%	5.2µM*
Cc1ccc(S(=O)(=O)NCc2ccncc2)c(C)c1C	-17%	4%	1%	12µM*
Cc1ccccc1NC(=O)n1ncc2cc(Cl)ccc21	35%	-15%	-2%	-29%
CCCCSc1nc(C)c(C(C)=O)cc1C#N	20%	34%	-2%	10%
CC(=O)Cc1cc(O)c2ccccc2c1OC(=O)c1ccc(Br)cc1	2.9µM*	-7%	-1%	5.9µM*
CCOc1ccc(NC(=O)CN(C)C(=O)c2c(C)nn(Cc3ccccc3Cl)c2C)cc1OCC	x	0%	x	x
CC1(C)CC(C(=O)Nc2nccs2)CCO1 (stereo not drawn)	7%	5%	2%	x
CCCCN1C2=NCCCN2c2cc(C)c(C)cc21	13µM*	-2%	-1%	13µM*
O=[N+]([O-])c1cc(C(F)(F)F)ccc1NCCNC(=S)Nc1ccc(Cl)cc1	u	-22%	17%	u
OC(COC(c1ccc(Cl)cc1)c1ccc(Cl)cc1)CN1CCN(c2ccccn2)CC1 (stereo not drawn)	u	28µM*	-29%	u
CCOC(=O)C1=C(COc2ccccc2)NC(=O)NC1c1cccc([N+](=O)[O-])c1 (stereo not drawn)	-17%	-5%	-2%	u
N=c1c2c(ncn1CCCO)Oc1cc(O)ccc1C2c1ccccc1 (stereo not drawn)	u	3%	-1%	u
CCNc1c([N+](=O)[O-])c(=O)n(CC)c2ccccc12	-1%	-1%	0%	10%
CCOC(=O)c1c(NC(=O)CCS(=O)(=O)c2ccccc2)sc2c1CC(C)(C)NC2(C)C	-20%	1%	0%	u
Cc1cccc(COc2ccccc2C(=O)N(C)CC(=O)Nc2cccc(F)c2)c1	u	1%	2%	4.1µM*
CSCC[C@H](NC(=O)OCc1ccccc1)C(=O)O	13%	-1%	2%	x
Cc1nc(C2CCCCC2)c(-c2ccccc2)c(N2CCOC2=O)c1C	x	28%	x	x
COc1ccc(N(CC(=O)N/N=C/c2ccc3c(c2)OCO3)S(=O)(=O)c2ccc(NC(C)=O)cc2)cc1	13µM*	0%	2%	u
CN(C)S(=O)(=O)c1cc(NC(=O)CNCc2ccccc2)ccc1Cl	-11%	-2%	-1%	u
Cc1ccc(-c2n[nH]c(=S)n2/N=C/c2ccc(C)s2)cc1	12µM*	9%	-2%	12µM*
CC1NC(=O)NC1CCCCCC(=O)NCCc1ccccc1 (stereo not drawn)	-29%	1.5µM*	2%	x
